High-throughput results: PubChem, National Center for Advancing Translational Sciences (NCATS)
Sampled rows, rich in hits. Any-hit rate of the full collection: about 3.2%.
p53 reactivator: re-activators of mutant p53; H1299 p53-A138V BP100-luciferase reporter, luminescence, 24 h; Potency, µM (titrated, usually from 92.2 µM), for inactives: at the top dose activity change, positive = activation, most hits filed as activators; 320,000 compounds, 0.063% hits; also: potency is read from the fitted curve at half-maximal effect; % of control where 0% means no effect; nearly all actives have a fitted effect of over 45% in size
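H1299 (p53-null), stable ts p53-A138V + BP100-Luc; 1000 cells/well, Opti-MEM/10% FBS; cpd 4 pt, 1:5; 24 h, 37 deg C, 5% CO2; detection reagent 10 min RT; luminescence.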
BRCA1 expr act: BRCA1 expression activation. 380,000 compounds, 1.1% hits. AID 624202. MCF7-BRCA1-FFLuc reporter, luminescence, 48 h; response scale: scaled: vehicle 0%, 10 µM genistein 100%. Potency, µM (series often up to 46.1 µM), for inactives: at the top dose activation, actives largely listed as activators; also: potency is read from the fitted curve at half-maximal effect; nearly all actives have a fitted effect of over 80% in size
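Luminescence from a BRCA1-driven firefly luciferase in MCF7 cells was read after 48 h compound exposure at 37 C. Data normalized against DMSO and a 10microM genistein activation control, then curve-fitted across the titration.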
IL2 activator: activators of IL-2. IL-2 activation reporter assay, cell-based qHTS; stimulated with anti-CD3/CD4/CD28 beads; in transgenic mouse T cells. activation, % (series mostly up to about 46 µM). 360,000 compounds, 0.065% hits. AID 652025; in the data active = activation above about 50%; inconclusive = mostly about 30% to 49%; also: 0% is about no effect
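Readout: EGFP and DsRed signals by fluorescent plate cytometry. Unstimulated transgenic mouse T cells received compound 60 min before antibody-bead stimulation, then incubated 18 h at 37 degrees C.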
Nrf2 inh: Nrf2 pathway inhibition; AID 504444; Potency, µM (highest dose often 46 µM), for the others: top-dose activity change, negative = inhibition, actives largely listed as inhibitors; 360,000 compounds, 2.1% hits; A549 ARE-Fluc reporter, luciferase luminescence, 18-24 h; also: potency is read from the fitted curve at half-maximal effect; % is scaled to controls: 0 for no effect and ±100 for the full control effect; nearly all actives have a fitted effect of over 60% in size
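Nrf2 function is reported as luminescence of an ARE-controlled luciferase in A549 cells. Compounds were tested at several concentrations, and a CellTiter-Fluor read on the same wells flagged cytotoxicity.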
Nrf2 ARE act: activators of Nrf2 (ARE) signaling; AREc32 ARE-luciferase reporter (MCF7-derived line), luminescence, 24 h; AID 624171; Potency, µM (top dose mostly 46.1 µM), inactives show at the highest dose activation, hits mostly activators; 410,000 compounds, 0.31% hits; also: potency is read from the fitted curve at half-maximal effect; % of control where 0% means no effect; nearly all actives have a fitted effect of over 65% in size
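Nrf2 activation is followed as ARE-luciferase induction in the AREc32 line after one day of compound treatment; luminescence is read with Steady-Glo.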
A549 viability: A549 cytotoxicity, counter-screen for Nrf2 inhibitors; A549 ARE-Fluc cells, CellTiter-Fluor viability, 18-24 h; 390,000 compounds, 0.16% hits; Potency, µM (doses to about 46 µM), for the others: at the highest dose activity change, negative = cytotoxicity, actives largely listed as inhibitors; AID 504648; also: potency is read from the fitted curve at half-maximal effect; % is scaled to controls: 0 for no effect and ±100 for the full control effect
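Cytotoxicity counterscreen: CellTiter-Fluor fluorescence was measured in A549 ARE_Fluc cells after 18-24 h of compound exposure in a concentration series. The subsequent BugLite luminescent read reports ARE-luciferase activity.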
Active calls of the source: *; ? = inconclusive; · = no result given; [ ] = dose if it differs, or a comment. Unless noted, calls follow the shape of the dose curve; as a rule, active = well fitted curve in the direction sought with a large enough effect; inconclusive = small, poorly fitted or top-dose-only effect, or another doubt; inactive = no such curve, though single readings can be large; an effect the other way counts as inactive or inconclusive.

SMILES	p53 reactivator	BRCA1 expr act	IL2 activator	Nrf2 inh	Nrf2 ARE act	A549 viability
COc1ccc(CNC(=O)Nc2ccccc2)cc1	13.5%	?	-5.1	?	0.6%	0.4%
CCc1nn(CC(=O)NCCc2ccc(OC)cc2OC)c(=O)c2cc3c(OC)cccc3n12	·	·	·	14.7%	0.2%	7.0%
NC(=O)c1ccsc1NC(=O)c1ccc(S(=O)(=O)N2CCCC2)cc1	16.6%	12.6µM*	-0.1	22.4%	4.3%	1.0%
COc1ccc(C2=Nn3c(nnc3-c3ccc(OC)c(OC)c3)SC2)cc1OC	·	·	·	-18.6%	·	-8.1%
CCCCC#Cc1cncc(C(=O)NN)c1	-0.6%	-0.9%	-4.4	18.4µM*	0.2%	3.3%
COc1ccc(/C=N/Nc2ncnc3c2[nH]c2ccc(C)cc23)c(OC)c1OC	12.9%	-36.5%	-4.0	?	3.6%	-7.8%
Cc1c(C(=O)O)sc2ncnc(N3CCCCC3C)c12 (configuration not stated)	-10.7%	-21.9%	-2.2	?	-0.3%	-29.0%
COC(=O)c1c(-c2ccc(Cl)cc2)noc1N1CCN(c2cccc(C(F)(F)F)c2)CC1	·	·	·	·	-1.2%	11.8%
COc1ccc(CCNC(=O)c2ccc3[nH]c(C)c(C)c3c2)cc1OC	·	·	·	·	-0.5%	6.0%
Cc1ccc2c(c1)c(=O)c(C(=O)c1ccccc1)cn2Cc1ccccc1F	·	·	·	-32.4%	0.3%	-15.5%
COc1ccc(-c2cn3ccc4ccccc4c3n2)cc1	28.2µM*	?	0.8	?	6.6%	5.7%
Cc1nn(-c2ccccc2)nc1C(=O)c1c(C)[nH]n(-c2ccccc2)c1=O	1.2%	-28.2%	2.1	20.6µM*	-0.1%	?
COc1ccc(NC(=O)c2oc3ccccc3c2NC(=O)c2ccco2)cc1	1.1%	-13.0%	0.4	1.64µM*	-0.5%	-7.1%
Cc1nc(SCC(=O)Nc2nsc(-c3ccc(C(C)(C)C)cc3)n2)c2c3c(sc2n1)CCCC3	·	·	·	?	0.2%	3.5%
CC(C)n1c(SCC(=O)Nc2ccc(F)cc2)nc2c(oc3ccccc32)c1=O	·	1.9%	·	-11.8%	-0.3%	-0.1%
COc1ccc(C(=O)Nc2nc3ccccc3s2)cc1OC	-5.2%	4.47µM*	-0.3	?	4.7%	-4.5%
COc1ccc(-n2nnnc2C2CCN(S(=O)(=O)c3ccc(NC(C)=O)cc3)CC2)cc1	·	·	·	9.2µM*	-0.6%	-19.9%
O=C(Nc1cnc2ccccn2c1=O)c1ccc(F)cc1	?	?	2.2	21.0%	3.5%	3.7%
Cn1ccnc1SCC(=O)NC1CCCC1	3.3%	-26.5%	-4.7	18.4%	-0.4%	-1.3%
NC(=NCc1ccco1)NC(=O)c1ccc(Cl)cc1	29.5%	11.2µM*	-0.9	?	4.0%	1.8%
Cc1ccsc1C(=O)NCCc1c[nH]c2ccccc12	?	12.6µM*	-0.7	8.2%	0.6%	-0.8%
Brc1ccc(-c2c[n+]3c(n2-c2ccccc2)SCC3)cc1	2.7%	-21.1%	-3.3	?	-0.3%	-4.9%
O=c1[nH]c(CSc2ccccn2)nc2ccccc12	19.1%	91.2%	-3.4	?	10.9%	0.6%
Fc1cccc(CSc2ncnc3c2ncn3C2CCCCO2)c1 (configuration not stated)	·	?	-1.0	?	2.8%	-2.2%
O=C(NC(=S)NCc1ccc(Cl)cc1)c1ccco1	-3.9%	4.4%	-0.4	16.4µM*	7.3%	5.6%
SMILES	p53 reactivator	BRCA1 expr act	IL2 activator	Nrf2 inh	Nrf2 ARE act	A549 viability
COc1ccccc1N1CCN(S(=O)(=O)c2ccc(-c3ccc(=O)[nH]n3)o2)CC1	-13.5%	-3.9%	-3.8	0.6%	2.1%	7.5%
COC(=O)c1ccc(C(=O)Nc2ccc(C(C)C)cc2N)cc1	14.9%	11.2µM*	2.3	2.2%	0.1%	1.6%
CC1Cc2cc(/C=C3/SC(=S)NC3=O)ccc2O1 (configuration not stated)	14.7%	8.2%	1.3	?	3.1%	13µM*
COc1ccc(/C=C/c2noc(-c3ccccc3O)n2)cc1	?	?	-2.6	?	2.0%	7.2%
CCOC(=O)c1cc(-c2cccnc2)nn1-c1ccccc1	-3.5%	-1.4%	2.5	11.6µM*	4.4%	1.9%
c1ccc(Cn2ncc3c(NCc4ccco4)ncnc32)cc1	4.0%	-59.0%	-2.9	?	3.98µM*	-1.4%
O=C(COc1ccc(Br)cc1Br)NC(=O)NC1CCCC1	5.1%	11.2µM*	-0.1	?	6.9%	0.0%
Cc1sc2ncnc(N3CCC(C(=O)Nc4ccc(Br)cc4Br)CC3)c2c1C	-3.3%	-39.3%	0.8	20.6µM*	0.3%	-13.2%
O=C(Nc1cccc(C(F)(F)F)c1)c1ccc2snnc2c1	·	19.6%	·	-6.5%	-0.5%	2.6%
O=c1[nH]c(CN2CCN(c3ccccn3)CC2)nc2c(Br)cc(Br)cc12	4.3%	5.1%	1.9	23.1µM*	-0.3%	?
Cn1c(=O)n(C)c2cc(N3CCOCC3)c(NC(=O)c3ccc(Cl)cc3)cc21	·	·	·	0.5%	4.1%	-0.5%
O=C(CSc1nnc2scc(-c3ccccc3)n12)Nc1nsc(-c2ccccc2)n1	-5.8%	-56.1%	-0.1	16.4µM*	3.6%	-24.5%
Cc1nc(Nc2ccc(F)cc2)[nH]c(=O)c1CCC(C)C	13.9%	-55.9%	-1.5	14.6µM*	0.1%	?
COc1ccc2[nH]c(=O)c(CNc3cc(C)ccc3C)cc2c1	3.6%	-2.8%	-3.4	18.4µM*	2.4%	?
O/N=C/c1ccccc1OCc1ccc(Cl)cc1	9.1%	11.2µM*	-2.4	?	2.4%	-9.1%
Cc1ccsc1/C=N/N=C/c1sccc1C	·	2.24µM*	0.1	?	?	0.9%
CC1=C(C(=O)OCC2CCCO2)C(c2cccc(C(F)(F)F)c2)C2=C(CC(c3ccco3)CC2=O)N1 (configuration not stated)	-5.0%	-2.1%[1.84 µM]	-2.9	23.1µM*	3.5%	?
CC(C)Cc1ccc(CN2CCCC(NC(=O)c3ccnn3C)C2)cc1 (configuration not stated)	-12.6%	-37.3%	-2.0	13µM*	0.2%	-18.9%
Cc1ccccc1-n1c2nc(=O)n(C)c(=O)c-2cc2ccccc21	-6.9%	-22.8%	0.2	-17.1%	0.6%	2.8%
O=C(O)c1ccc(N/N=C/C(Br)=C/c2ccccc2)cc1	?	?	-0.3	?	?	?
